Peg3 prom inh: Peg3 promoter activity inhibition. AID 588405. inhibition, % at 20 µM. HeLa PEG-Prom luciferase reporter, luminescence, overnight. hit rate 1.7% among 360,000;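 active = inhibition of at least 50% at 20 µM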
TWEAK-Fn14 inh: blocks TWEAK-Fn14 interaction in a reporter cell assay | TWEAK-stimulated Fn14 reporter cells, luciferase luminescence, 8 h | inhibition, % at 10 µM | hit rate 2% among 360,000 | AID 1159606; in the data active = inhibition above about 50%
HIF-2a inh: HIF-2a inhibition | 786-0 RCC cells HIF-2a reporter, luciferase luminescence, overnight | hit rate 0.72% among 360,000 | inhibition, % at 18.8 µM | AID 624352;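 active = inhibition of the luminescence signal of 40% or more relative to plate controls, in a single-dose primary screen at 18.75 µM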
KKLEB tox: reduces viability of KKLEB cystic fibrosis airway cells; activity change (cytotoxicity), % at 5 µM; KKLEB CF airway cells viability, ATPlite luminescence, overnight; active compounds read low; cells stimulated with P. aeruginosa culture filtrate; hit rate 0.36% among 360,000; AID 602141;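 active = corrected activity change at or below -50% at 5 µM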
TROY signal inh: blocks TROY-dependent signaling in reporter cells; Q293 LMP1-TROYcd NF-kB luciferase reporter, 4 h; inhibition, % at 10 µM; hit rate 0.98% among 360,000;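 active = compounds whose plate-normalised and pattern-corrected inhibition of the luciferase reporter signal at the single screening dose is 50% or more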
CF NFkB inh: cystic fibrosis NF-kB activation inhibition; inhibition, % at 5 µM; hit rate 0.86% among 360,000; KKLEB NF-kB-GFP reporter, PAF-induced, GFP fluorescence overnight;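 active = at least 50% inhibition at 5 µM, scaled per plate between neutral and stimulator controls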;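 also: PAF is a Pseudomonas aeruginosa culture filtrate used as stimulus; plate controls were PAF-stimulated DMSO wells for no effect and unstimulated DMSO wells for full effect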
The depositor's hits bear a star; x = no result shown. Most compounds without a hit are left out; they make up all but 4% or so of the library.

SMILES	Peg3 prom inh	TWEAK-Fn14 inh	HIF-2a inh	KKLEB tox	TROY signal inh	CF NFkB inh
CCOc1ccc(N2C(=O)/C(=C/c3ccco3)C(=O)NC2=S)cc1	31.0	57.0*	21.2	3.0	-4.2	-6.6
CCOc1ccc(-n2c(O)c(C=Nc3ccc(N4CCOCC4)cc3)c(=O)[nH]c2=O)cc1	-0.2	90.6*	12.9	2.5	x	0.6
CC(Cc1ccc(O)cc1)NCC(O)c1ccc(O)c(O)c1 (stereo not drawn)	-1.5	-16.7	14.6	-20.6	15.8	26.1
CN1CCC(N(C)c2nc(-c3ccc([N+](=O)[O-])cc3)nc3ccccc23)CC1	108.2*	-55.6	-20.5	-13.7	-45.6	8.4
C[N+](C)(C)CC(=O)O	10.4	4.2	-6.7	-10.4	-1.0	-11.5
CC/C(=N\NC(=O)c1ccccc1O)c1c(O)n(C2CCCCC2)c(=O)[nH]c1=O	-12.9	10.3	9.3	-16.4	-13.6	15.5
O=c1[nH]c(=O)n(-c2ccc(Cl)cc2)c(O)c1C=NCCN1CCCCC1	15.7	-11.1	13.8	-2.4	14.4	-6.2
CN1C(=O)C(C)(C2=CCCCC2)C(=O)NC1=S (stereo not drawn)	92.7*	16.6	5.4	2.0	1.9	-8.2
CC(CCN1CC1)=NNC(=O)Nc1cccc2ccccc12	-14.9	58.3*	6.3	-0.7	36.6	20.1
Cc1c2ccncc2c(C)c2c1[nH]c1ccccc12	101.5*	-31.6	-8.9	10.5	-8.3	83.1*
Clc1cccc(N2Cc3cc(-c4ccccc4)ccc3-n3nncc3C2)c1	101.1*	49.9	11.4	-36.2	-14.3	48.2
CN(CC1COc2ccccc2O1)c1nc(-c2cccnc2)nc2ccccc12 (stereo not drawn)	50.8*	32.3	15.6	0.7	20.6	0.8
CCCN1CCC2(CC1)NC(CO)(CO)CO2	8.8	81.6*	15.8	10.3	x	-9.4
COC(=O)C1=C(c2ccc(OCc3ccccc3)cc2)C[C@@H]2CC[C@H]1N2C(=O)NCCCc1ccccc1	7.0	28.4	8.0	-29.0	9.2	-0.1
Clc1cccc(N2CCNCC2)c1Cl	-1.0	8.5	20.9	-67.1*	-5.7	-2.2
COc1ccc(-c2ccc3c(c2)CN(c2cccc(Cl)c2)Cc2cnnn2-3)cc1	-32.4	25.4	-48.0	-19.6	-28.7	-18.3
O=C(Cc1ccccc1)N1CCN(Cc2ccccn2)CC1	-1.3	92.3*	5.4	-1.9	-31.8	-11.8
O=C1NC(=O)C(=Cc2ccc(SC3CCCCC3)o2)C(=O)N1	40.1	4.2	52.4*	10.7	19.4	8.2
CCOc1ccc(Cl)cc1CNCCc1ccccc1F	73.7*	-19.5	4.1	8.9	15.3	-1.5
O=c1[nH]c(=S)n(-c2ccc(Br)cc2)c(O)c1C=Nc1ccc(N2CCOCC2)cc1	7.8	47.8	15.4	-1.1	37.2	-16.1
CCOC(=O)[C@]12Cc3cc(Cl)ccc3[C@H]1N(C)C(=O)c1ccccc12	x	1.1	17.5	x	9.8	x
O=c1[nH]c(O)c(N=Nc2ccc3c(c2)OCCO3)c(=O)[nH]1	-31.7	90.7*	39.0	-5.9	87.6*	2.1
O=c1[nH]c(=O)n(-c2cccc3ccccc23)c(O)c1C=NCCCn1ccnc1	5.9	62.1*	-4.7	-2.8	15.7	-1.4
CC(=O)NN1C(=O)c2ccccc2NC1c1cccnc1 (stereo not drawn)	5.1	19.9	2.3	-2.2	-12.4	11.1
Cc1ccc2[nH]c(C)c(CCNCc3cccnc3)c2c1	-10.5	6.3	11.5	-8.5	-8.8	24.9
SMILES	Peg3 prom inh	TWEAK-Fn14 inh	HIF-2a inh	KKLEB tox	TROY signal inh	CF NFkB inh
CCOC(=O)[C@]12Cc3ccccc3[C@H]1N(CCC(=O)OC)C(=O)c1cc(OC)ccc12	x	31.1	15.1	x	27.5	x
O=c1c2ccccc2nc(/C=C/c2ccccc2)n1-c1ccc(O)cc1	39.4	33.4	-1.5	11.5	3.4	-11.3
O=C(Cc1ccccc1)N1CCN(Cc2ccc(Cl)cc2)CC1	22.9	1.3	22.0	-5.9	7.5	0.3
COc1ccc(-n2nnnc2C(c2ccccc2)N2CCC(n3c(=O)[nH]c4ccccc43)CC2)cc1 (stereo not drawn)	64.3*	43.3	-23.7	-70.1*	23.5	81.4*
CC(=O)OC1CC(OC2C(O)CC(OC3C(O)CC(OC4CCC5(C)C(CCC6C5CCC5(C)C(C7=CC(=O)OC7)C(O)CC65O)C4)OC3C)OC2C)OC(C)C1OC1OC(CO)C(O)C(O)C1O (stereo not drawn)	107.7*	82.8*	68.5*	-53.2*	44.2	90.7*
N#CC1c2ccccc2-n2nncc2CN1C(=O)c1ccccc1F (stereo not drawn)	-13.2	6.4	5.1	9.4	6.6	4.6
Cc1ccc(Cn2cc(C=O)c3ccccc32)cc1	62.8*	38.2	35.8	-14.7	30.3	26.1
CCC(=O)N1N=C2C3CCN(CC3)C2C1c1ccccc1 (stereo not drawn)	3.6	-1.6	11.8	-1.3	12.8	-6.0
COc1cc2c3c(c1OC)Oc1ccc(cc1)C[C@H]1c4c(cc(OC)c(OC)c4Oc4ccc(cc4)C[C@@H]3N(C)CC2)CCN1C	87.4*	-35.4	11.0	-31.5	18.1	9.8
ClCCN1CCN(c2ccnc3cc(Cl)ccc23)CC1	11.3	-0.7	6.5	7.6	-1.7	-27.8
COC(=O)C1=C(c2ccc3ccccc3c2)C[C@@H]2CC[C@H]1N2C	-13.8	-3.5	-6.0	8.3	-18.4	7.3
COc1ccc(-c2cc(=Nc3cccc(C(=O)O)c3)c3cc(C)ccc3o2)cc1	-328.7	57.7*	-321.3	0.6	21.4	-30.1
CCc1ccc(N2C(=O)NC(=O)/C(=C\C=C\c3ccco3)C2=O)cc1	91.3*	4.6	24.4	4.0	4.9	44.8
O=C(c1ccc(Cl)cc1)C1CCCN(Cc2cccc3cnccc23)C1 (stereo not drawn)	12.6	20.9	18.8	-5.5	85.2*	-5.3
O=c1[nH]c2ccccc2n1C1CCN(C(c2ccccc2)c2nnnn2-c2ccc3c(c2)OCCO3)CC1 (stereo not drawn)	68.2*	52.4*	-7.6	-86.7*	30.1	84.1*

Source: PubChem BioAssay
